Assay [1] can be described thus: Wnt pathway potentiators raising nuclear beta-catenin – imaging, WNT3A-conditioned medium, mouse C2C12, NPC library, primary screen (AID 1117326; in the data active = nuclear beta-catenin stimulation mostly above about 4.2%, no sharp cut-off; inactive = mostly below about 10%). The settings on record: stronger effect = higher value.
Assay [2] in a line: stimulators of insulin release from INS-1E, primary screen, cell-based, 5 mM glucose, NPC library (AID 1117329;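 active = compound raises insulin release from rat beta cells at 5 mM glucose, no numeric limit stated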). The settings on record: rat INS-1E insulin secretion, at 10 µM, stronger effect = higher value.
Assay [3] is described as follows: growth inhibition of GSK3B-pretreated HCT116 cells – cell-based, CellTiter-Glo, 0.2 to 20 µM (AID 1117336;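 active = compounds lowering colon cancer cell viability after pretreatment blocking the GSK3B kinase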). The settings on record: HCT116 viability after GSK3B inhibitor, at 20 µM, stronger effect = higher value. (In general: Cellular ATP, detected with luciferase, serves as a proxy for viable cell number.)
The nature of assay [4]: inhibition of endothelial tube formation, primary screen, imaging, VEGF stimulated, CD31 staining, tube area, NPC library (AID 1117340;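 active = compound that reduces growth-factor-driven endothelial tube area in a mixed cell culture, no cutoff stated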). The settings on record: VEGF-stimulated ADSC/ECFC co-culture, at 10 µM, stronger effect = higher value.
A short description of assay [5]: GLP1 release stimulators, primary, NCI-H716, NPC library (AID 1117341;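 active = compound raises GLP1 secretion from the human gut endocrine cells, with no numeric limit stated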). The settings on record: NCI-H716 cells, at 10 µM, stronger effect = higher value.
Assay [6] is described as follows: HCT116 colon cancer cell growth inhibition, primary screen, CellTiter-Glo luminescence, NPC library (AID 1117342;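 active = compounds that lower survival of HCT116 colon cancer cells in the luminescence readout, no numeric limit stated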). The settings on record: at 20 µM (top of the series).
Assay [7] in a line: reduced SW480 viability measured with CellTiter-Glo, NPC library, primary (AID 1117343;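 active = compounds that lower viability of the colon cancer cells in the luminescence readout, with no numeric limit stated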). The settings on record: CellTiter-Glo luminescence; at 20 µM (top of the series) unless noted.
Assay [8] is described as follows: NPC library primary testing for decreased DLD-1 cell viability via CellTiter-Glo (AID 1117346;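 active = compounds that lower survival of DLD-1 colon cancer cells in the luminescence readout, no cutoff given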). The settings on record: DLD-1 viability, CellTiter-Glo luminescence; at 20 µM (top of the series).
Assay [9] in a line: viability loss in pontine glioma line – cell-based, JHH-DIPG-1, MIPE4.0, CellTiter-Glo, qHTS, dose response (AID 1347062; cut-off not given, nearly all actives have AC50 up to about 27 µM;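 as to AC50: cells exposed to compound for two days before readout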). The settings on record: JHH-DIPG-1 viability, CellTiter-Glo ATP luminescence.
The nature of assay [10]: viability loss in pontine glioma line – cell-based, SU-DIPG-IV, MIPE4.0, CellTiter-Glo, qHTS, dose response (AID 1347063; cut-off not given, nearly all actives have AC50 up to about 30 µM;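 also: compound exposure lasted 48 hours before the viability readout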). The settings on record: CellTiter-Glo ATP luminescence.
Assay [11] in a line: viability loss in pontine glioma line – cell-based, SU-DIPG-XXV, MIPE5.0, CellTiter-Glo, qHTS, dose response (AID 1347065; cut-off not given, nearly all actives have AC50 up to about 26 µM;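 also: cells exposed to compound for 48 hours before ATP readout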). The settings on record: CellTiter-Glo ATP luminescence.
Assay [12] is described as follows: JHH-DIPG-1 glioma cell viability, MIPE5.0 library, CellTiter-Glo luminescence, qHTS (AID 1347067; cut-off not given, nearly all actives have AC50 up to about 26 µM;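 also: cells exposed to compound for 48 hours before readout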). The settings on record: JHH-DIPG-1 glioma viability, CellTiter-Glo ATP luminescence.
Assay [13] can be described thus: growth inhibition of DIPG cells – cell-based, MIPE5.0 library, qHTS (AID 1347068; cut-off not given, nearly all actives have IC50 up to about 30 µM). The settings on record: SU-DIPG-XXV viability. (In general: In qHTS, concentration-response curves come from the screen itself.)
Assay [14] in a line: viability loss with induced miR-34 in A549 – imaging, A549 dox-inducible miR-34, nuclei and caspase counts, primary screen (AID 1347080). The settings on record: A549 miR-34 inducible, Hoechst nuclei count, 48 h.
Assay [15] can be described thus: blockers of cellular phospholipid synthesis – cell-based, LOPAC library, screen 4, primary screen (AID 1347384; call rule not given here). The settings on record: animal cells, phospholipid biosynthesis inhibition screen; at 10 µM.
Assay [16] in a line: galactose survival enhancers in mitochondrial complex I cybrids – cell-based, galactose medium, ATP luminescence, primary screen (AID 1645843;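 active = z-score of at least 1.8 in each of two replicates, scored against plate mean and spread of sample wells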;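 also: positive z means more ATP and so rescue of galactose-driven cybrid death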). The settings on record: complex I mutant cybrid cells, 72 h, stronger effect = higher value.
The nature of assay [17]: MELAS cybrid and Rieske KO viability enhancers – cell-based, MELAS cybrids, Rieske KO mouse fibroblasts, CellTiter-Glo, primary screen (AID 1508586;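 active = mean z-score across replicates of 1.96 or higher in either the MELAS or the Rieske mutant cell line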;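 also: z relative to plate mean and SD of compound and empty wells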). The settings on record: low glucose.
Assay [18] is described as follows: P. berghei load reduction in hepatocytes – cell-based, HepG2, luciferase luminescence, HepG2 viability, primary screen (AID 624349; in the data active = parasite load remaining mostly below about 12%, no sharp cut-off; inactive = mostly above about 10%;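 also: 100% = mean of DMSO negative control wells on the same plate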). The settings on record: P. berghei liver stage in HepG2, luciferase luminescence, concentration not given here; parasite load remaining: stronger effect = lower value; viability: measured here: HepG2 viability without parasites.
Assay [19] can be described thus: growth inhibition of DIPG cells – cell-based, MIPE4.0 library, CellTiter-Glo luminescence, qHTS (AID 1347066; cut-off not given, nearly all actives have AC50 up to about 30 µM;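 also: cells exposed to compound for 48 hours before readout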). The settings on record: SU-DIPG-VI viability, CellTiter-Glo ATP luminescence.
Where [20] appears, read: stronger effect = lower value, cell number ratio, induced over uninduced.
Setting [21] is: measured here: relative caspase fold change +Dox/-Dox.
Setting [22] is: measured here: total cells with miR-34 induction, stronger effect = lower value.
Where [23] appears, read: measured here: total cells without miR-34 induction.
Where [24] appears, read: MELAS cybrid survival, CellTiter-Glo 48 h, stronger effect = higher value.
[25] abbreviates: Rieske KO mouse fibroblast survival, CellTiter-Glo 72 h.

Where “and” joins values, the source holds several entries; their conditions need not be identical. Equal values may be shown once. Inconclusive results are not listed. More than one record can exist for a structure, and the calls need not agree. Calls of active or inactive are those of the source.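 The calls were made as follows, unless noted: active = compounds whose cell count with miR-34 switched on is under 0.7 times the count with it off; inactive = the rest.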

As to `NCCCC(N)(C(=O)O)C(F)F` (centres undefined), the nuclear beta-catenin stimulation in assay [1] (at 10 µM) is -0.1% (inactive); in [1] (stimulation, at 2 µM), -0.3%. In addition, the insulin secretion stimulation in assay [2] was -2.2% (inactive). Moreover, the viability decrease in assay [3] was 6.2% (inactive). Moreover, in [4], the tube area decrease is -6.3% (inactive). In addition, the GLP1 secretion stimulation in assay [5] was 2.8% (inactive). The inhibition of viability in [6] is 12.2% (inactive). For the same molecule, the viability decrease (inhibition) in assay [7] is 65.3% (active); in assay [8], 36% (inactive). Also, the outcome in [9], in assay [10], in assay [11], in assay [12], in assay [13] and in assay [15] was inactive. The results for the fold change in [14] (setting [20]) and in assay [14] (setting [21]) were 1.13 (inactive) and 0.834, respectively. The cell count in assay [14] (setting [22]) stood at 8420; in assay [14] (setting [23]), 7470. Besides, the z-score in assay [16] was 0.11 (inactive).
As usually defined, the AC50 is the concentration giving half of the maximal activity seen. Regarding `Cc1c(C(=O)NN2CCCCC2)nn(-c2ccc(Cl)cc2Cl)c1-c1ccc(Cl)cc1`, the nuclear beta-catenin stimulation in assay [1] (at 10 µM) was -0.4% (inactive); in assay [1] (stimulation, at 2 µM), -0.1%. The insulin secretion stimulation in assay [2] was 3% (inactive). Further, in assay [3], the viability decrease is 109% (active). Moreover, the tube area decrease in [4] is 110% (active). The GLP1 secretion stimulation in [5] was 1.2% (inactive). Besides, the inhibition of viability in assay [6] was 108% (active). Moreover, the viability decrease (inhibition) was 130% (active) in [7] and 101% (active) in assay [8]. Also, the AC50 in [9] is 16.6 µM (active); in assay [10] it was 16.6 µM (active); in [12], 18.6 µM (active). In addition, the call in [13] was inactive. The fold change is 0.783 (inactive) and 0.989 (inactive) in assay [14] (setting [20]); 0.923 and 2.07 in [14] (setting [21]). The cell count in assay [14] (setting [22]) is 4800 and 7920; in assay [14] (setting [23]), 6120 and 8010. Further, the z-score in assay [17] (setting [24]) is -1.37 (inactive) and -3.1 (inactive); in [17] (setting [25]), 0.317 and -0.818; in [16] it was -2.65 (inactive).
As a reminder, the viability is a read-out of living cells in per cent, often relative to untreated cells. On to `Cc1ccc(-c2ncc(Cl)cc2-c2ccc(S(C)(=O)=O)cc2)cn1`, for which the parasite load remaining in assay [18] is 30% (inactive). In addition, in [18], the viability is 120%. The nuclear beta-catenin stimulation was 10.8% (inactive) in assay [1] (at 10 µM) and 8.4% in assay [1] (stimulation, at 2 µM). In [2], the insulin secretion stimulation was 2.3% (inactive). For the same molecule, the viability decrease in assay [3] was 27.3% (inactive). In addition, the tube area decrease in assay [4] is -22.7% (inactive). The GLP1 secretion stimulation in [5] was 0.5% (inactive). In addition, the inhibition of viability in [6] was -14.5% (active). For the same molecule, the results for the viability decrease (inhibition) in [7] and in [8] were 5.7% (inactive) and 12.4% (inactive), respectively. Further, the molecule was called inactive in assay [12] and in assay [13]. The results for the fold change in assay [14] (setting [20]) and in [14] (setting [21]) were 0.833 (inactive) and 0.95, respectively. Moreover, the cell count in assay [14] (setting [22]) was determined as 8800; in assay [14] (setting [23]), 10600. The z-score is -0.283 (inactive) and 0.00989 (inactive) in assay [17] (setting [24]); 0.187 and -0.33 in [17] (setting [25]); 1.08 (inactive) in [16].
For the molecule `C[C@]12CC[C@@H]3c4ccc(O)cc4C[C@@H](CCCCCCCCCS(=O)CCCC(F)(F)C(F)(F)F)[C@H]3[C@@H]1CC[C@@H]2O` (some centres undefined), the parasite load remaining in assay [18] is 12.8% (inactive). In addition, the viability in assay [18] was 121%. The nuclear beta-catenin stimulation in [1] (at 10 µM) is 1% (inactive); in assay [1] (stimulation, at 2 µM) it was 0.4%. Moreover, the insulin secretion stimulation in [2] was 5.1% (inactive). Further, the viability decrease in assay [3] is -4.5% (inactive). Besides, in [4], the tube area decrease was 16.2% (inactive). Further, the GLP1 secretion stimulation in assay [5] is -2.7% (inactive). In assay [6], the inhibition of viability is 49.8% (inactive). Besides, the viability decrease (inhibition) was 54% (active) in assay [7] and 18.9% (inactive) in assay [8]. Moreover, the molecule was classed as inactive in [9], in [11], in [19], in assay [12], in assay [13] and in assay [15]. In addition, the fold change in assay [14] (setting [20]) was 0.987 (inactive) and 0.822 (inactive); in assay [14] (setting [21]) it was 1.73 and 1.2. The cell count in assay [14] (setting [22]) is 7220 and 6230; in [14] (setting [23]), 7310 and 7580. The z-score in assay [17] (setting [24]) was -1.54 (inactive) and 0.0305 (inactive); in [17] (setting [25]) it was -0.225 and 1.88; in assay [16], 2.5 (active) and -0.155 (inactive).
